Assay results published in the supplement of paper PMC10849652.
Of roughly 8,800 targets only a part is listed; those with a hit were picked by preference. About 0.5% of all pairs of compound and target were hits. Values without a mark were called inactive.

How the values were obtained:
Assay in all cases: log2 fold change, soluble protein after heating vs DMSO (PISA); higher = thermal stabilisation; K562 lysate, 10 uM; active = over 0.2 and 3.5 SD of the protein, either way, in both replicates (recomputed)
[1] = compound: CN1CC[C@H](c2c(O)cc(O)c3c(=O)cc(-c4ccccc4Cl)oc23)[C@H](O)C1 [alvocidib]
Summary of the method: (§1)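 Following dounce homogenisation of K562 pellets in PBS pH 7.4 with 1 mM MgCl2, crude extract at 1 mg/mL protein was incubated for 30 min with 10 μM compound. Aliquots were then heated for 3 min over 48°C-58°C and pooled, NP-40 was added to 0.5% at 4°C, and soluble protein was recovered as the supernatant at 21,000xg for 90 min. Channel-sum-equalised TMTpro 16plex LC-MS/MS quantified this protein. Each value, from duplicates, is a log-two fold change in thermal stability relative to solvent controls.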

[2] = compound: CN1CCc2c(c3ccccc3n2Cc2ccc(C(=O)NO)cc2)C1 [Tubastatin A]
Summary of the method: as §1

[3] = compound: CNC(=O)C1=CC=CC=C1NC2=NC(=NC=C2Cl)NC3=C(C=C(C=C3)N4CCOCC4)OC
Summary of the method: as §1

[4] = compound: CNC(=O)c1ccc(Nc2ncc(C(F)(F)F)c(NCc3nccnc3N(C)S(C)(=O)=O)n2)cc1 [defactinib]
Summary of the method: as §1

[5] = compound: CNc1nc(-c2ccc3c(N)n[nH]c3c2)cc(N2C[C@@H](C(=O)NC3CCCCC3)CC[C@H]2C)n1
Summary of the method: as §1

[6] = compound: COC(=O)N[C@@H](C)CNc1nccc(-c2cn(C(C)C)nc2-c2cc(Cl)cc(NS(C)(=O)=O)c2F)n1 [encorafenib]
Summary of the method: as §1

[7] = compound: COC(=O)[C@H](CCSC)NC(=O)C1=C(C=C(C=C1)NC[C@H](CS)N)C2=CC=CC=C2
Summary of the method: as §1

[8] = compound: COc1cc(Nc2ncc3c(n2)-c2ccc(Cl)cc2C(c2c(F)cccc2OC)=NC3)ccc1C(=O)O [alisertib]
Summary of the method: as §1

[9] = compound: COc1cc2nc(-c3cc(F)ccc3O)nc(N[C@@H]3CNC[C@H]3C(C)(C)O)c2cc1OC
Summary of the method: as §1

[10] = compound: COc1cc2ncnc(Nc3ccc(F)c(Cl)c3)c2cc1OCCCN1CCOCC1 [gefitinib]
Summary of the method: as §1

UniProt Q96K21, sequence (Q96K21 whole entry, looked up): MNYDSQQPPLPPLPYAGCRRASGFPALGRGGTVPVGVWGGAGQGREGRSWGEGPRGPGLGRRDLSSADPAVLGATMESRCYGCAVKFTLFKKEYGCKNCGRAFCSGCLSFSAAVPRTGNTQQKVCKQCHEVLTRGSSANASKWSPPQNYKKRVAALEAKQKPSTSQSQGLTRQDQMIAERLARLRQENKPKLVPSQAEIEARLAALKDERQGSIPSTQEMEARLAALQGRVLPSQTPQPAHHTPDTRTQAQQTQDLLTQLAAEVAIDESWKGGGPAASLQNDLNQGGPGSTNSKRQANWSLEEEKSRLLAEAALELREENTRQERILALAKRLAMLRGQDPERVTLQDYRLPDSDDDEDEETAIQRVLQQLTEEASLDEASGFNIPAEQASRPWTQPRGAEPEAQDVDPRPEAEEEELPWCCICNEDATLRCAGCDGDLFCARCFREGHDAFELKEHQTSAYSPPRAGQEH
UniProt Q9H270, sequence (Q9H270 whole entry, looked up): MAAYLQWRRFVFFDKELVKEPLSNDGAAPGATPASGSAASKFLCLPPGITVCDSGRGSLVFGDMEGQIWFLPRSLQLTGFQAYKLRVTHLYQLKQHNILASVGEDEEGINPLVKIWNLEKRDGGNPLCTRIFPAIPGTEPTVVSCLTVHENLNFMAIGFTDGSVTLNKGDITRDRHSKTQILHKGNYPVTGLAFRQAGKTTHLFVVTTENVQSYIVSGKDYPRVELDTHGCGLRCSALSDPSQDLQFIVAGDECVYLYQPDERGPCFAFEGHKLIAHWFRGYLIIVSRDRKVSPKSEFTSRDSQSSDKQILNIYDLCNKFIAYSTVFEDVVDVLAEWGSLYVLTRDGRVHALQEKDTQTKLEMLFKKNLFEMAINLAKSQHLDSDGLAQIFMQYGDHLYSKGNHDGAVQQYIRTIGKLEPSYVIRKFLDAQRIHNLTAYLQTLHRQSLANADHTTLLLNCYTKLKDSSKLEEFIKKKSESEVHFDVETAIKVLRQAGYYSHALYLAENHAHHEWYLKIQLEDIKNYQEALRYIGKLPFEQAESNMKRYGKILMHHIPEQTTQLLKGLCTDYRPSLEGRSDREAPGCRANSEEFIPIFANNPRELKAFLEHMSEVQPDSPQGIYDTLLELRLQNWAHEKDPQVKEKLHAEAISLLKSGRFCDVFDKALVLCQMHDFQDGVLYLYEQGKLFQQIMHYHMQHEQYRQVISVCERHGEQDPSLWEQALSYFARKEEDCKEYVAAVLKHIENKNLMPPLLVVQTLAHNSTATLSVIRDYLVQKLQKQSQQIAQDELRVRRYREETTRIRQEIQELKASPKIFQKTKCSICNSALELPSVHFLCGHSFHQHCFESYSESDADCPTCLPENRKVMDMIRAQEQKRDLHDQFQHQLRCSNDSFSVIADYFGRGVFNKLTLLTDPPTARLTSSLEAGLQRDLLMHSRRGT
UniProt Q9HAD4, sequence (Q9HAD4 whole entry, looked up): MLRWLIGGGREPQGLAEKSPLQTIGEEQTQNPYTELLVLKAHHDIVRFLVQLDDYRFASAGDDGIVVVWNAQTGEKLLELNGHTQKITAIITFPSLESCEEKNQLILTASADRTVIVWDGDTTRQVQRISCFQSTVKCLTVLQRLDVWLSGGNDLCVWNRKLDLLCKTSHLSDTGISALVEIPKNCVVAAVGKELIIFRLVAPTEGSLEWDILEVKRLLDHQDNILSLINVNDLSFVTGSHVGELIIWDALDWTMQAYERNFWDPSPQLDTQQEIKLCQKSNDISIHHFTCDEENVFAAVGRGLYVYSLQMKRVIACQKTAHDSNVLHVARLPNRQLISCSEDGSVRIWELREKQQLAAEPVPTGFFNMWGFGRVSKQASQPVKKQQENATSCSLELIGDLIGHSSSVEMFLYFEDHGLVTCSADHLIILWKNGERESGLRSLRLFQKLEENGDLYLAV
UniProt P27348, sequence (P27348 whole entry, looked up): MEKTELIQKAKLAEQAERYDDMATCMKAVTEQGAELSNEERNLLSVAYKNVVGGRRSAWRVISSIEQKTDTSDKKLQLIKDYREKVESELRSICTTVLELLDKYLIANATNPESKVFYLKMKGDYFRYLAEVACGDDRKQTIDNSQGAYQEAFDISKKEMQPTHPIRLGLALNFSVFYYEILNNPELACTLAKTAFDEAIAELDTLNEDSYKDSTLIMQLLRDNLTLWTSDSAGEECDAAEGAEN
UniProt Q9UN37, sequence (Q9UN37 whole entry, looked up): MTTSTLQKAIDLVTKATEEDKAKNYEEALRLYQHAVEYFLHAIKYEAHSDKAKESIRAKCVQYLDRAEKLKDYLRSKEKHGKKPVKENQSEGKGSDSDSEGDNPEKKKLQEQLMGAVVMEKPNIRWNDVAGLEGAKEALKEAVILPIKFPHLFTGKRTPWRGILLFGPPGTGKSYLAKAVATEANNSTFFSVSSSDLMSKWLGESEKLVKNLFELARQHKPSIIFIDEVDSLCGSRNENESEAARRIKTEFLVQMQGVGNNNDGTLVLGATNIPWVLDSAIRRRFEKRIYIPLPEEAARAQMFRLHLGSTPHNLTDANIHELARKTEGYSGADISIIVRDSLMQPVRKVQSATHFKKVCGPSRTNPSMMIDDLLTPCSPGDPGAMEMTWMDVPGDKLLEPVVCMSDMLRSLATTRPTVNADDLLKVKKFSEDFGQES
UniProt Q9NQW7, sequence (Q9NQW7 whole entry, looked up): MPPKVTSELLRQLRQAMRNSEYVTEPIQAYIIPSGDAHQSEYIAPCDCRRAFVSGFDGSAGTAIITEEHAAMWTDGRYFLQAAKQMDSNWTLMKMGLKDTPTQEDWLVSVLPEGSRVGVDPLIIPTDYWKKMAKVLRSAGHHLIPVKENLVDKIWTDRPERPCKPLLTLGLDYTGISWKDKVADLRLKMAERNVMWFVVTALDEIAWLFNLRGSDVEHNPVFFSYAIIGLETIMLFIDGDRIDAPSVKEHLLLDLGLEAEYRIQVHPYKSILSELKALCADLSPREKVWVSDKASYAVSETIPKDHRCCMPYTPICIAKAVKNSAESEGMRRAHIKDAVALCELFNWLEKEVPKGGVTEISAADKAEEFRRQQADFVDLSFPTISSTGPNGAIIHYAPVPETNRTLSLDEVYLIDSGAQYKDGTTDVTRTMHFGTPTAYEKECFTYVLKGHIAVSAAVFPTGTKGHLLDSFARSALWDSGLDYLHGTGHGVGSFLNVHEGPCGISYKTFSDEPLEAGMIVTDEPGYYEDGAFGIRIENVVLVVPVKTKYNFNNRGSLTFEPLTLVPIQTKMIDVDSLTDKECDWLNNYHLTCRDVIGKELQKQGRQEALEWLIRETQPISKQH
UniProt Q9Y4E6, sequence (Q9Y4E6 whole entry, looked up): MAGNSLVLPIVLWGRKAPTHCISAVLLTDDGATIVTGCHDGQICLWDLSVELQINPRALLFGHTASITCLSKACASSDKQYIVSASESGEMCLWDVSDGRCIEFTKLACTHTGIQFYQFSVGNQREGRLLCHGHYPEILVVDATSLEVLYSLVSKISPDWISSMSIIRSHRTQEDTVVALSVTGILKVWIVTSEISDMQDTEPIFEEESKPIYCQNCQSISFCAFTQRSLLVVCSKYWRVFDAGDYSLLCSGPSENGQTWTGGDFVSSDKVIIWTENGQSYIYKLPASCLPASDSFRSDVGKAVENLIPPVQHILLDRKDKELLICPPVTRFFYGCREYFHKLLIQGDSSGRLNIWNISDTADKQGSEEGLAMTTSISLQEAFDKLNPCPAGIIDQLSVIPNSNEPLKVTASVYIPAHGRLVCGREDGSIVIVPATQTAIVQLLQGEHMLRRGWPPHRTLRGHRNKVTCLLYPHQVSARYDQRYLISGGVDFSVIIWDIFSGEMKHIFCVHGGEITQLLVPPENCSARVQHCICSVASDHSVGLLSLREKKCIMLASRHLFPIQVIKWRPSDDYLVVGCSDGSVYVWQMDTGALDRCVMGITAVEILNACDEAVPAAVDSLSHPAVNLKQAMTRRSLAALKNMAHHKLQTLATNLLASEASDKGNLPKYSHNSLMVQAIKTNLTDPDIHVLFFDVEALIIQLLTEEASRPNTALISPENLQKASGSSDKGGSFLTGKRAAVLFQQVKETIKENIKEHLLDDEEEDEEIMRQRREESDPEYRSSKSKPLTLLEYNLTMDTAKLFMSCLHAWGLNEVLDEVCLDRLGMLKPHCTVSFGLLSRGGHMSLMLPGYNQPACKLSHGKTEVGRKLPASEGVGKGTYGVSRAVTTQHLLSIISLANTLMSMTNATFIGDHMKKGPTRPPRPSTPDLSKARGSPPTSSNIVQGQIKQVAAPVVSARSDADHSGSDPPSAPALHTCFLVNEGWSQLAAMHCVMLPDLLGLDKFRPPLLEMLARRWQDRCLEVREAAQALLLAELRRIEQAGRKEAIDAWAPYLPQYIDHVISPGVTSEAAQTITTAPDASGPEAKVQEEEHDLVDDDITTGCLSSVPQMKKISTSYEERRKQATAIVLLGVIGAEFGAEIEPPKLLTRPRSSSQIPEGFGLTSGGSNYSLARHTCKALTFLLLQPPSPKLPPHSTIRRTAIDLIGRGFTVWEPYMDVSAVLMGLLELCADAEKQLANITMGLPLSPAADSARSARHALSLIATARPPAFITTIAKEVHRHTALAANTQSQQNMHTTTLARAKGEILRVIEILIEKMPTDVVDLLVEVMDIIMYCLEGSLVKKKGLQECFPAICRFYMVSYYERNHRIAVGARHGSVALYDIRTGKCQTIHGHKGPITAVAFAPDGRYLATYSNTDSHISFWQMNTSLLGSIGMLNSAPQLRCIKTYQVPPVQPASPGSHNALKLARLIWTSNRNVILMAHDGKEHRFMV
UniProt O95619, sequence (O95619 whole entry, looked up): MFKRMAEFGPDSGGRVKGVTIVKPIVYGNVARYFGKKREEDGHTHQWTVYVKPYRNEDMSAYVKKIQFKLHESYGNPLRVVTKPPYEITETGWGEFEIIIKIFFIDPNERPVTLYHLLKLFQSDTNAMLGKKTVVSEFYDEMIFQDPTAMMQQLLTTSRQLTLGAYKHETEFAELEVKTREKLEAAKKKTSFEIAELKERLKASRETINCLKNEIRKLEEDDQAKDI

Target	log2 fold change [1]	log2 fold change [2]	log2 fold change [3]	log2 fold change [4]	log2 fold change [5]	log2 fold change [6]	log2 fold change [7]	log2 fold change [8]	log2 fold change [9]	log2 fold change [10]
YEATS4 (UniProt O95619)	0.105	0.004	0.012	0.007	-0.054	-0.004	-0.062	0.315 (active)	-0.008	-0.064
WRN (UniProt Q14191)	-0.029	-0.071	-0.007	0.023	-0.025	0.016	-0.013	-0.037	0	0.047
USE1 (UniProt Q9NZ43)	0.019	-0.054	-0.002	0.064	0.015	0.067	-0.037	-0.059	0.039	-0.026
ZFYVE19 (UniProt Q96K21)	-0.141	0.026	-0.037	-0.002	0.008	-0.001	-0.04	0.008	0	0.019
VANGL1 (UniProt Q8TAA9)	0.005	0.088	-0.054	0.078	0.054	-0.011	-0.072	-0.023	-0.071	0.011
VPS4A (UniProt Q9UN37)	-0.004	-0.16	0.025	0.01	-0.1	-0.004	0.138	0	-0.004	-0.025
WDR36 (UniProt Q8NI36)	0.021	-0.102	0.028	-0.018	-0.062	-0.025	0.134	0.008	0.004	-0.03
XPOT (UniProt O43592)	0.004	-0.133	-0.004	0.011	-0.042	0.005	-0.094	0	0.005	0.01
VPS11 (UniProt Q9H270)	0.039	-0.113	0.023	0.022	-0.026	0.016	-0.096	0.002	0.019	-0.007
WDR41 (UniProt Q9HAD4)	-0.061	-0.14	0.021	-0.044	0.017	0.081	-0.121	0.033	-0.047	0.083
WDR7 (UniProt Q9Y4E6)	-0.008	0.008	0	-0.025	0.026	0.092	-0.055	-0.007	-0.01	-0.025
VCPIP1 (UniProt Q96JH7)	-0.049	-0.026	-0.01	0.022	0.113	0.005	0.141	0.003	-0.006	-0.04
VPS16 (UniProt Q9H269)	0.032	-0.082	0.002	-0.006	0	0.049	-0.069	0.031	-0.004	0.013
ZMAT2 (UniProt Q96NC0)	-0.001	0.053	-0.012	-0.001	-0.037	-0.035	-0.014	0.009	0.001	0.013
ZZEF1 (UniProt O43149)	0.005	-0.025	0.017	-0.022	0.017	0.022	0.065	-0.022	0.007	0.008
VTN (UniProt P04004)	-0.112	-0.012	-0.095	0.104	-0.061	0.089	-0.074	-0.041	0.014	0.009
ZC3H13 (UniProt Q5T200)	-0.063	0.063	-0.073	0.088	-0.028	-0.069	0.021	-0.362 (active)	0.016	-0.077
VPS54 (UniProt Q9P1Q0)	-0.07	0	0.059	-0.07	0.013	-0.001	0.105	-0.024	0.071	0.089
WRNIP1 (UniProt Q96S55)	0.005	-0.229	0.01	0.01	-0.044	0.024	0.222 (active)	-0.022	-0.014	0.033
WDR62 isoform 4 (UniProt O43379)	0.018	-0.132	0.012	-0.007	0.048	0.054	-0.01	0.005	0.052	0.013
VRK1 (UniProt Q99986)	0.385 (active)	-0.096	0.008	-0.067	0.017	-0.027	0.047	-0.004	-0.007	-0.026
YWHAQ (UniProt P27348)	0.16	-0.021	-0.006	0	0.023	-0.025	-0.045	-0.014	0.008	-0.06
VARS (UniProt P26640)	-0.003	-0.086	0.002	0.025	-0.008	-0.008	0.16	-0.02	0.003	-0.006
XPNPEP1 isoform 3 (UniProt Q9NQW7)	-0.018	0.011	0.029	-0.001	-0.045	0.001	0.613 (active)	-0.002	0.002	0.002
USP48 isoform 8 (UniProt Q86UV5)	0.006	-0.119	0.019	-0.012	0.011	-0.003	0.14	-0.016	0.003	-0.018
